Test results taken from PubChem BioAssay (Tox21).
Results filed as inconclusive are left out. A call without a number means that no potency is given here. Active and inactive are the calls of the source. The call rests on the fitted dose curve; in most records, active means well fitted cell-killing curve with a large enough effect in the repeat runs; inconclusive means weak or mixed curves; inactive means flat fitted curve, though single readings scatter.

Test: qHTS assay to identify small molecule antagonists of the estrogen related receptor (ERR) signaling pathway - cell viability counter screen (AID 1224818)
Settings: ERR reporter cell line viability counter screen; series mostly up to 46.1 µM
Text: National Center for Advancing Translational Sciences [NCATS]
NIH Chemical Genomics Center [NCGC]
U.S. Environmental Protection Agency [EPA]
National Institutes of Environmental Health Sciences [NIEHS]
National Toxicology Program [NTP]
U.S. Food and Drug Administration [FDA]
Estrogen related receptors (ERRs), the first orphan nuclear receptors discovered, play an important role in the control of cellular energy metabolism. ERRs are required for high-energy production in response to the environmental challenges. ERR-alpha was also identified as an adverse marker for breast cancer progression; ERR-alpha-positive tumors have a poor prognosis. To screen and to identify environmental compounds that perturb the ERR signaling pathways could provide valuable information for potential therapeutic or preventive measures in the treatment of metabolic disease. To differentiate true ERR antagonists or agonist from cytotoxic substances, the assay is multiplexed with cell viability assay.
Tox21 Assay Protocol Summary:
The ERR cells were dispensed at 2,000 cells/5 ul/well in 1536-well white plates using a Multidrop dispenser. After the assay plates were incubated at a 37 C/5% CO2 incubator for 6 hours, 23 nL of compounds dissolved in DMSO, positive and negative controls or DMSO only was transferred to the assay plate by a pin tool. The plates were incubated at 37 C for 17.5 hours. 1 ul/well of CellTiter-Fluor reagent was added into the assay plates using a Flying Reagent Dispenser. After 30 min incubation at 37 C/5% CO2, the fluorescence intensity in the plates was measured using a ViewLux plate reader.
Potency means the concentration at half of the fitted maximal effect.

Structure (SMILES)	Potency
CCCCCCC(=O)OC1CC(C)(C)NC(C)(C)C1	inactive
OCC1O[C@H](O)C(Cl)C(O)C1O (stereo not given in full)	inactive
C#CC(N)CCC(=O)O (stereo not given)	inactive
Cn1c(=O)c2[nH]c(C3CCCC3)nc2n(C)c1=O	inactive
CNC(=O)[C@H]1O[C@@H](n2cnc3c(NCc4ccc(N)cc4)ncnc32)[C@H](O)C1O (stereo not given in full)	inactive
CNCCC(Oc1ccccc1C)c1ccccc1 (stereo not given)	inactive
Cc1cccc(C(=O)NCN2CCN(c3ccccc3C#N)CC2)c1	inactive
Cn1cc(C(F)(F)F)nc1-c1ccc(OCC(O)CNCCOc2ccc(O)c(C(N)=O)c2)cc1 (stereo not given)	inactive
C[C@@H](c1ncncc1F)[C@](O)(Cn1cncn1)c1ccc(F)cc1F	inactive
CCNc1nc2c(ncn2[C@H]2C[C@H](O)[C@@H](CO)O2)c(=O)[nH]1	inactive
CC(C)Cn1c(=O)n(C)c(=O)c2[nH]cnc21	inactive
CS(=O)(=O)c1cccc(CNc2nc(Nc3ccc4c(c3)CCC(=O)N4)ncc2C(F)(F)F)c1	inactive
Nc1nc(OCc2ccccc2)c2[nH]cnc2n1	inactive
N[C@H](CCCP(=O)(O)O)C(=O)O	inactive
COc1ccc2c(c1)c(CC(=O)O)c(C)n2C(=O)c1ccccc1	inactive
NC(=O)C1=CN(C2OC(COP(=O)(O)OP(=O)(O)OC[C@H]3O[C@@H](n4cnc5c(N)ncnc54)[C@H](OP(=O)(O)O)C3O)C(O)C2O)C=CC1 (stereo not given in full)	inactive
C=C[C@H]1CN2CC[C@@H]1C[C@@H]2[C@@H](O)c1ccnc2ccc(OC)cc12	inactive
COc1cc(C(O)CO)ccc1O (stereo not given)	inactive
Nc1nc2ccc(Cl)cc2n2c(-c3ccccc3)nnc12	inactive
CCC(=O)N1CCN(C(=O)c2ccccc2)CC1	inactive

Structure (SMILES)	Potency
CN1C2CC(OC(=O)[C@H](CO)c3ccccc3)CC1C1OC12 (stereo not given in full)	inactive
COC(=O)C(C)(N)Cc1ccc(O)cc1 (stereo not given)	inactive
Cn1c(=O)c2[nH]c(-c3ccc(S(=O)(=O)O)cc3)nc2n(C)c1=O	inactive
Cc1ccccc1/C=C/C1=NCCN1	inactive
CCCCS(=N)(=O)CC[C@H](N)C(=O)O (stereo not given in full)	inactive
CCCCCCCCCCCCCCCCCCN(CCCCCCCCCCCCCCCCCC)CCCN(CCO)CCO	inactive
O=c1c2ccccc2nc2n1CCc1c-2[nH]c2ccccc12	inactive
CN(C)C(=O)/N=N/C(=O)N(C)C	inactive
CC(C)(C)NCC(O)COc1cccc2[nH]c(=O)[nH]c12 (stereo not given)	inactive
CCN(CC)CCNC(=O)c1ccc(NS(C)(=O)=O)cc1	inactive
Nc1ncnc2c1nc(Br)n2C1OC2COP(=O)(O)O[C@@H]2C1O (stereo not given in full)	inactive
CC[C@H]1OC(=O)[C@H](C)[C@@H](O[C@H]2C[C@@](C)(OC)[C@@H](O)[C@H](C)O2)[C@H](C)[C@@H](O[C@@H]2O[C@H](C)C[C@H](NC)[C@H]2O)[C@](C)(O)C[C@@H](C)CN(C)[C@H](C)[C@@H](O)[C@]1(C)O	inactive
CO/N=C(\C(=O)N[C@@H]1C(=O)N2C(C(=O)O)=C(COC(C)=O)CS[C@H]12)c1csc(N)n1 (stereo in doubt)	inactive
CC1(C)CCC2=C(O1)c1ccccc1C(=O)C2=O	16.8 µM (active)
NCCCCN=C(N)N	inactive
O=C1NC(=O)/C(=C/c2ccc3c(c2)OC(F)(F)O3)S1	inactive
CCCC[C@@]1(C2CCCC2)Cc2cc(OCC(=O)O)c(Cl)c(Cl)c2C1=O	inactive
CCc1ccc2c(-c3cccc(Cl)c3)nc(=O)n(CC)c2n1	inactive
Oc1cc2c(cc1O)C(c1ccccc1)CNCC2 (stereo not given)	inactive
O=C(c1cc(O)c(O)c([N+](=O)[O-])c1)c1ccccc1F	inactive
